# According to paper PMC7862700, “An all-to-all approach to the identification of sequence-specific readers for epigenetic DNA modifications on cytosine”:
# Columns and labels:
# Experiment in all cases: DAPPL (digital affinity profiling via proximity ligation, sequencing); 10 mM Tris-HCl pH 7.5, 50 mM NaCl, 1 mM DTT, 4% glycerol, room temperature, 30 min; GST-TFs on glutathione beads, 16-mer random dsDNA library, 0.1% formaldehyde crosslink after washing; high values mean tight binding
# FLI1 = target: T1, FLI1 (Homo sapiens, UniProt Q01543 1-452); settings: protein: recombinant; tags: N-terminal GST; dsDNA, one strand shown
# T1 sequence: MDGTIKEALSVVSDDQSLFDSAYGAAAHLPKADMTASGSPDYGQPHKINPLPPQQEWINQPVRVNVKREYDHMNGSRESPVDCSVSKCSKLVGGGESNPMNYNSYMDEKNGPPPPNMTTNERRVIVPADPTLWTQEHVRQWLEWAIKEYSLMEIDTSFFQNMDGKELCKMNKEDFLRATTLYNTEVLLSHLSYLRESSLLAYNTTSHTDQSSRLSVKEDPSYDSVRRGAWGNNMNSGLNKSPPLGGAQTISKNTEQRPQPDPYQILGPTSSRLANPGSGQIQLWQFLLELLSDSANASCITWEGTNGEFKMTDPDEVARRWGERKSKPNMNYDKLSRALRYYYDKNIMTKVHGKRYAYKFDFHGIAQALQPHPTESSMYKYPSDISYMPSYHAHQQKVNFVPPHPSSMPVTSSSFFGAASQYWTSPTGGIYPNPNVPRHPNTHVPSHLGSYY
# Procedure, shortened: (§1)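 GST fusions of human transcription factors were expressed in yeast and captured with glutathione beads. Once given DNA barcodes and pooled alongside a tag-only sample, they were incubated for 30 min at room temperature with 200 nmole of a random double-stranded 16-mer DNA library in Tris/NaCl/DTT/glycerol buffer, then washed, crosslinked (0.1% formaldehyde), proximity-ligated, PCR-amplified and sequenced on an Illumina NextSeq500. The binding signal of each hexamer is its read frequency for a factor divided by its frequency for the tag-only sample.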
# ELK1 = target: T2, ELK1 (Homo sapiens, UniProt P19419 1-428); settings: protein: recombinant; tags: N-terminal GST; dsDNA, one strand shown
# T2 sequence: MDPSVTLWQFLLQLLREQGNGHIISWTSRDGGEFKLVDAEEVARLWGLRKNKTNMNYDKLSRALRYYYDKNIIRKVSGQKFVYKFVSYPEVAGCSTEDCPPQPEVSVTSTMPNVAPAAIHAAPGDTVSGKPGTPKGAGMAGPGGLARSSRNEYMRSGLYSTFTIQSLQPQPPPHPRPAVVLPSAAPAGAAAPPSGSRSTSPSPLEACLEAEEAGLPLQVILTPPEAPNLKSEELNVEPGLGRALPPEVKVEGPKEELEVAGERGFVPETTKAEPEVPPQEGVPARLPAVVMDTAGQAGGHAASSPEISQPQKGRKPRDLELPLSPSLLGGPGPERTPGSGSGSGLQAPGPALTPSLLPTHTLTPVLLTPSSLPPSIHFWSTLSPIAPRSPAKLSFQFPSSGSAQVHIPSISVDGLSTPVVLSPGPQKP
# Procedure, shortened: as §1
# GABPA = target: T3, GABPA (Homo sapiens, UniProt Q06546 1-454); settings: protein: recombinant; tags: N-terminal GST; dsDNA, one strand shown
# T3 sequence: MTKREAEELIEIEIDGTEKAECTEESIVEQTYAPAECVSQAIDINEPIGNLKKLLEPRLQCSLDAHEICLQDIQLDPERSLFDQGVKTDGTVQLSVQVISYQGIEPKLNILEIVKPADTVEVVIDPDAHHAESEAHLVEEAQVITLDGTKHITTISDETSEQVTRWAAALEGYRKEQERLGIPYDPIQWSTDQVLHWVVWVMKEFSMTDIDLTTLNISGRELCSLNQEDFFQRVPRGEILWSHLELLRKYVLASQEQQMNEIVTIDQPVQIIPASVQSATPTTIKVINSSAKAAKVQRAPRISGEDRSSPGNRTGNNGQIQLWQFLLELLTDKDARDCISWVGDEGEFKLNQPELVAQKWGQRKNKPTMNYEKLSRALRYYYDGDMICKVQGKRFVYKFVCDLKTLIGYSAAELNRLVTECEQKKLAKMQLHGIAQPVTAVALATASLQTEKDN
# Procedure, shortened: as §1
# ERG = target: T4, ERG (Homo sapiens, UniProt P11308 1-479); settings: protein: recombinant; tags: N-terminal GST; dsDNA, one strand shown
# T4 sequence: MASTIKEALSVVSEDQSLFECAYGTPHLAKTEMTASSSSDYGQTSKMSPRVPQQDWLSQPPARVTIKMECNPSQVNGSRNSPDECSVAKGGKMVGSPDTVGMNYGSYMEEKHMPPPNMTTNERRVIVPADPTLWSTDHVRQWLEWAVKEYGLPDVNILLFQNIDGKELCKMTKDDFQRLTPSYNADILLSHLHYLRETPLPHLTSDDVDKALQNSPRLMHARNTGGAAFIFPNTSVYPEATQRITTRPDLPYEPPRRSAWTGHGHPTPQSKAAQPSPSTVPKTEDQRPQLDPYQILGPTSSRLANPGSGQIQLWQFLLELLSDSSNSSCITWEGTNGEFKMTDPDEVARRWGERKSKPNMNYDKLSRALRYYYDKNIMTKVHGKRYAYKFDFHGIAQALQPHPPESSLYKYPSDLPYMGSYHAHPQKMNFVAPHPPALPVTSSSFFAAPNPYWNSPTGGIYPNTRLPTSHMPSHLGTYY
# Procedure, shortened: as §1
# ELF1 = ELF1 (Homo sapiens, UniProt P32519 1-619); settings: protein: recombinant; tags: N-terminal GST; dsDNA, one strand shown
# Chain of ELF1 (P32519 whole entry): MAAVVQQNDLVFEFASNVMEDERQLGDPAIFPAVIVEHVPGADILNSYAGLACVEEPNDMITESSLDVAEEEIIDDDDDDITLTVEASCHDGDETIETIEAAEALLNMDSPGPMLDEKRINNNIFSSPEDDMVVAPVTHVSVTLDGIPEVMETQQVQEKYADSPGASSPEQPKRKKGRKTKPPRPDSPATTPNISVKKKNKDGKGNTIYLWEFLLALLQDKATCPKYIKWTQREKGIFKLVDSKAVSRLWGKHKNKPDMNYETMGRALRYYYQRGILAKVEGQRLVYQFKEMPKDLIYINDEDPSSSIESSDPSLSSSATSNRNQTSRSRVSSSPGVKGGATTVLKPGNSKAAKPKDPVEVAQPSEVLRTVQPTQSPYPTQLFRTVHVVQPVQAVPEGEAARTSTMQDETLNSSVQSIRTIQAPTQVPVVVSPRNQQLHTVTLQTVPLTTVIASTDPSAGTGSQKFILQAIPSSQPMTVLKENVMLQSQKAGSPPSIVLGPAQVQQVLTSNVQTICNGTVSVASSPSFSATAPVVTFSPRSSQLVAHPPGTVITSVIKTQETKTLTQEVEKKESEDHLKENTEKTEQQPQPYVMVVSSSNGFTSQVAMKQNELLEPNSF
# Procedure, shortened: as §1
# EHF = target: T5, EHF (Homo sapiens, UniProt Q9NZC4 1-300); settings: protein: recombinant; tags: N-terminal GST; dsDNA, one strand shown
# T5 sequence: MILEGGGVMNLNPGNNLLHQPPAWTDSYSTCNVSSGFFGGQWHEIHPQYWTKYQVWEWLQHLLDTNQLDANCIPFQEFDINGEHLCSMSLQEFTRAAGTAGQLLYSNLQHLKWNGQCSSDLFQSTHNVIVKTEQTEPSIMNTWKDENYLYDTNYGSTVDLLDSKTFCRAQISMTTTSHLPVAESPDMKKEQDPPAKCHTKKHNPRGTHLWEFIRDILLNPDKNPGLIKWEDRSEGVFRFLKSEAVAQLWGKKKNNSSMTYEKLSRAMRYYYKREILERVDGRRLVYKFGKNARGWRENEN
# Procedure, shortened: as §1
# SPI1 = SPI1 (Homo sapiens, UniProt P17947 1-270); settings: protein: recombinant; tags: N-terminal GST; dsDNA, one strand shown
# Procedure, shortened: as §1
# SPIB = SPIB (Homo sapiens, UniProt Q01892 1-262); settings: protein: recombinant; tags: N-terminal GST; dsDNA, one strand shown
# Chain of SPIB (Q01892 whole entry): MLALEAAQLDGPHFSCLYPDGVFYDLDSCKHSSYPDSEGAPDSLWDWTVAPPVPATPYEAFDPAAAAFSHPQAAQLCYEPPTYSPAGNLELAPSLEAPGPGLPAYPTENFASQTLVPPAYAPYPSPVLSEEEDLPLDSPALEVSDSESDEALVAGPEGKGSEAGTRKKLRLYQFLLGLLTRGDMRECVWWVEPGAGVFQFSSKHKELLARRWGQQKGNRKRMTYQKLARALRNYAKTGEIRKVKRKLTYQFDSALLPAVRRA
# Procedure, shortened: as §1
# ELK3 = target: T6, ELK3 (Homo sapiens, UniProt P41970 1-407); settings: protein: recombinant; tags: N-terminal GST; dsDNA, one strand shown
# T6 sequence: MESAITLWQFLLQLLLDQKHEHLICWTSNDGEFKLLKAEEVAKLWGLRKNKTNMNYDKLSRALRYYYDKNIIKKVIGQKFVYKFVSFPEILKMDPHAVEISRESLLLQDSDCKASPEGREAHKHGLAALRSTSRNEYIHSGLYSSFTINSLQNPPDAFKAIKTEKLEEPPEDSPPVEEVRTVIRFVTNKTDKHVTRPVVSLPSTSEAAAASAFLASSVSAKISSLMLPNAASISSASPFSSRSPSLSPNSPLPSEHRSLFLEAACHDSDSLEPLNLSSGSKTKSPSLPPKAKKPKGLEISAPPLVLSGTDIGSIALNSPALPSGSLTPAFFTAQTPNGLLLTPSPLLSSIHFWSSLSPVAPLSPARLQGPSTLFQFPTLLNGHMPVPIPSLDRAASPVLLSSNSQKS
# Procedure, shortened: as §1
# FEV = target: T7, FEV (Homo sapiens, UniProt Q99581 1-238); settings: protein: recombinant; tags: N-terminal GST; dsDNA, one strand shown
# T7 sequence: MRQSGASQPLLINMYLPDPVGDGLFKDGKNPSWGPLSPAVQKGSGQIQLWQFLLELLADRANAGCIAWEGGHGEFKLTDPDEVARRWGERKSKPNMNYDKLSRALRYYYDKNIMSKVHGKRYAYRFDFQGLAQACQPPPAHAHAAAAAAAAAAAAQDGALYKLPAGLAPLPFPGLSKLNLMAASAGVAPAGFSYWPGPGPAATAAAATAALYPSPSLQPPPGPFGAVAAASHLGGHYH
# Procedure, shortened: as §1
# ETV5 = ETV5 (Homo sapiens, UniProt P41161 1-510); settings: protein: recombinant; tags: N-terminal GST; dsDNA, one strand shown
# Chain of ETV5 (P41161 whole entry): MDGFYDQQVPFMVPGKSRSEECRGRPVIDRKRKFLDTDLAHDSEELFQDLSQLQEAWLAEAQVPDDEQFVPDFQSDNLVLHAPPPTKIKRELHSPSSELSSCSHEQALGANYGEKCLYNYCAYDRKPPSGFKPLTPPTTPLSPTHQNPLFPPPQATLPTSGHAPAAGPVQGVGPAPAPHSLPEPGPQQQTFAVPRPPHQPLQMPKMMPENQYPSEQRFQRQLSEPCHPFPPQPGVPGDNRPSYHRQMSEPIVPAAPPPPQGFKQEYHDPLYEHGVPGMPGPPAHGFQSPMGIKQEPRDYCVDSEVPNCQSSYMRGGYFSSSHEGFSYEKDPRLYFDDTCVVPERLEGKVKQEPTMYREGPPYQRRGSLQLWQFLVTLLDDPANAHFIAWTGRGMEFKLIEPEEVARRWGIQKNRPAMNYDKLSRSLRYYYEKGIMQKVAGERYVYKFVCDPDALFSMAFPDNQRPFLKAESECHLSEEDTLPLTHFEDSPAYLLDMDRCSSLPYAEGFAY
# Procedure, shortened: as §1
# HSF1 = HSF1 (Homo sapiens, UniProt Q00613 1-529); settings: protein: recombinant; tags: N-terminal GST; chain copies: 3; dsDNA, one strand shown
# Chain of HSF1 (Q00613 whole entry): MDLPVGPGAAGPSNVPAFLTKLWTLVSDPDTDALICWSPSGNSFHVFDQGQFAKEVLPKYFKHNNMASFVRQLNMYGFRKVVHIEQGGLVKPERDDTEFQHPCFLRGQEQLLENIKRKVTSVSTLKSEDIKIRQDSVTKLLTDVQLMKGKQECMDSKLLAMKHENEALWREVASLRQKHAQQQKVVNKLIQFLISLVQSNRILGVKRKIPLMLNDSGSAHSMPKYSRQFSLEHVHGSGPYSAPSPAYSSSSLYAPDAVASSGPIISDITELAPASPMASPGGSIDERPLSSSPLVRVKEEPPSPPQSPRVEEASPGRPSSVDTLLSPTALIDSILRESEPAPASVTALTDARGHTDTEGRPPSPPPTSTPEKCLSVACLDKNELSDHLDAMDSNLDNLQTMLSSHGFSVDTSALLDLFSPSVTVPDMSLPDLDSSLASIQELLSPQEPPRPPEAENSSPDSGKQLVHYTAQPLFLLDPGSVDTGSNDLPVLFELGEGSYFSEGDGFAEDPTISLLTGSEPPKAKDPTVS
# Procedure, shortened: as §1
# SPIC = target: T8, SPIC (Homo sapiens, UniProt Q8N5J4 1-248); settings: protein: recombinant; tags: N-terminal GST; dsDNA, one strand shown
# T8 sequence: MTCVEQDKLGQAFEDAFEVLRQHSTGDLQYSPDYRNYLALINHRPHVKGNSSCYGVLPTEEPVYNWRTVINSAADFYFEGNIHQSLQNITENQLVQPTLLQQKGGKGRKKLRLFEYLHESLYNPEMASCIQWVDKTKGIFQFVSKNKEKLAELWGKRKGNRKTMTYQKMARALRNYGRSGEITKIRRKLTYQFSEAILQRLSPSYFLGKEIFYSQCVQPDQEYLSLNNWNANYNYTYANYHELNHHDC
# Procedure, shortened: as §1
# ELF4 = ELF4 (Homo sapiens, UniProt Q99607 1-663); settings: protein: recombinant; tags: N-terminal GST; dsDNA, one strand shown
# Chain of ELF4 (Q99607 whole entry): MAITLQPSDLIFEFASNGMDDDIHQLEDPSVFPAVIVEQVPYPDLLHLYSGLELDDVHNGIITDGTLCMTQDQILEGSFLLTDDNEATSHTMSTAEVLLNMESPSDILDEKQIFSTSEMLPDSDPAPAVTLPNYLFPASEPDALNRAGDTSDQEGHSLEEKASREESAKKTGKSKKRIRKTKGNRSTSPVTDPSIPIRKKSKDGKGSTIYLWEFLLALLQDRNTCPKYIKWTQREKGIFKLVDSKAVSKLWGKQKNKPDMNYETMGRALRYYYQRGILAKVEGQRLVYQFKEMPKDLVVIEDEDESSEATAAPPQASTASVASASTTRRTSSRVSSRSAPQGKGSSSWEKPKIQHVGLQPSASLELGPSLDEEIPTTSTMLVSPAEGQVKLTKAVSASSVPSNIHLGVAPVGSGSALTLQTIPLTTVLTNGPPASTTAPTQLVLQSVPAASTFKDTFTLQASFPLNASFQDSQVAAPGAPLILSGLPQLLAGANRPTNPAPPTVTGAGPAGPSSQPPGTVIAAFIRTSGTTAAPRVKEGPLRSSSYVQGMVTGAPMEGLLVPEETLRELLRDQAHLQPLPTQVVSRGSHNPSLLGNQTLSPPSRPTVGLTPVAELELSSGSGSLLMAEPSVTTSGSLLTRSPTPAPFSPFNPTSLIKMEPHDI
# Procedure, shortened: as §1
# ELK4 = target: T9, ELK4 (Homo sapiens, UniProt P28324-2 1-405); settings: protein: recombinant; tags: N-terminal GST; dsDNA, one strand shown
# T9 sequence: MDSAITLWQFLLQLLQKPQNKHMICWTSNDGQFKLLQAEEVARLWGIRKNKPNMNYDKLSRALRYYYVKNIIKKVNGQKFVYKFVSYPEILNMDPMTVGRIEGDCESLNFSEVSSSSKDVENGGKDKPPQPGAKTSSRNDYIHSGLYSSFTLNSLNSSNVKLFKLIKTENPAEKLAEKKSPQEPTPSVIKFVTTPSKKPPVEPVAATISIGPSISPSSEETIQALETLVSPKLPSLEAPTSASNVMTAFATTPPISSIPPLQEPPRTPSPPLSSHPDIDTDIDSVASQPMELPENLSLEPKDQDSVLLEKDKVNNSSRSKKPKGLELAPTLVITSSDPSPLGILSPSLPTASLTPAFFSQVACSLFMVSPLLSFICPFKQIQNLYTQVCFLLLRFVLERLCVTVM
# Procedure, shortened: as §1
# ETV2 = target: T10, ETV2 (Homo sapiens, UniProt O00321 1-342); settings: protein: recombinant; tags: N-terminal GST; dsDNA, one strand shown
# T10 sequence: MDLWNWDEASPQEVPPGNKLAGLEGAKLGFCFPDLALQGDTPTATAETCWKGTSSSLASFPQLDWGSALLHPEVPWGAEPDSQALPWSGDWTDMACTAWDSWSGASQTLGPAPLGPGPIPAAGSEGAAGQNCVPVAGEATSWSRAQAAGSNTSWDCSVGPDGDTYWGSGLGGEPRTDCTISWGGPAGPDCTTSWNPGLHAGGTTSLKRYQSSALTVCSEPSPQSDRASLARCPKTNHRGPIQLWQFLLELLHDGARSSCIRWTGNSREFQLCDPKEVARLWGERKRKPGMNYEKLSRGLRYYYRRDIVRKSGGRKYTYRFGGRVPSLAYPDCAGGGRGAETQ
# Procedure, shortened: as §1
# ELF3 = target: T11, ELF3 (Homo sapiens, UniProt P78545 1-371); settings: protein: recombinant; tags: N-terminal GST; dsDNA, one strand shown
# T11 sequence: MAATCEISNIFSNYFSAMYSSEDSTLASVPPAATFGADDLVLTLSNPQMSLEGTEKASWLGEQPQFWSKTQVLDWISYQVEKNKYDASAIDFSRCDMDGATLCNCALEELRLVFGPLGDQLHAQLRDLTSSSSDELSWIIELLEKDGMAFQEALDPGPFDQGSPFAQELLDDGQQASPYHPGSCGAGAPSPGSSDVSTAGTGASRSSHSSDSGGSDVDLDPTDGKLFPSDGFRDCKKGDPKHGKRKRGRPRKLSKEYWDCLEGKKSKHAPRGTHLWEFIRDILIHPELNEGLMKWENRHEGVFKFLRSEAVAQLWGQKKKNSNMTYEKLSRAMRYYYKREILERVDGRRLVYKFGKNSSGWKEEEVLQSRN
# Procedure, shortened: as §1
# CRX = CRX (Homo sapiens, UniProt O43186 1-299); settings: protein: recombinant; tags: N-terminal GST; dsDNA, one strand shown
# Chain of CRX (O43186 whole entry): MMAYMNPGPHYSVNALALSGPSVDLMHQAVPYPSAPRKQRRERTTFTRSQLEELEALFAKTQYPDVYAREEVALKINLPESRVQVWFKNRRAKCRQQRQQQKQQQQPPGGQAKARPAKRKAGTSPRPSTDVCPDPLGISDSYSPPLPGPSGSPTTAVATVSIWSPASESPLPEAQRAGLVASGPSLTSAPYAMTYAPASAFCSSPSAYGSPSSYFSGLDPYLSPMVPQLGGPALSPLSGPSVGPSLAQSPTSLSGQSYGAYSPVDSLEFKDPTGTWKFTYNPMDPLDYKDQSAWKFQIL
# Procedure, shortened: as §1
# ETV1 = ETV1 (Homo sapiens, UniProt P50549 1-477); settings: protein: recombinant; tags: N-terminal GST; dsDNA, one strand shown
# Chain of ETV1 (P50549 whole entry): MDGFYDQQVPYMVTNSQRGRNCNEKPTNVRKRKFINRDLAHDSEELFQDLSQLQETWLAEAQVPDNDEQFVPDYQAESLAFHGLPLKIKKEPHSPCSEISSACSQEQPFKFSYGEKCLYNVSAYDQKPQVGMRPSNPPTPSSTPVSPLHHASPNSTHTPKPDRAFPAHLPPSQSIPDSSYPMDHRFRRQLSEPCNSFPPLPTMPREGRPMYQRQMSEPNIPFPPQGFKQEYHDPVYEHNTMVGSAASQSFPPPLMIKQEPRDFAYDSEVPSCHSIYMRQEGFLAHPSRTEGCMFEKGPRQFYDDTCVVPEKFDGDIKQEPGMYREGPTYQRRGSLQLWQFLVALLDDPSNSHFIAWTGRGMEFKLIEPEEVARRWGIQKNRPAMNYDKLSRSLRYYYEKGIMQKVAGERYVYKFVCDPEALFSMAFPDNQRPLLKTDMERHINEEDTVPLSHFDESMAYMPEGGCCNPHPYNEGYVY
# Procedure, shortened: as §1
sequence,measurement,setting,value
CTATCT,binding signal,FLI1,"1.26 fold enrichment (6-mer frequency, TF over GST control)"
same,binding signal,ELK1,"1.43 fold enrichment (6-mer frequency, TF over GST control)"
same,binding signal,GABPA,"1.34 fold enrichment (6-mer frequency, TF over GST control)"
same,binding signal,ERG,"1.29 fold enrichment (6-mer frequency, TF over GST control)"
same,binding signal,ELF1,"1.34 fold enrichment (6-mer frequency, TF over GST control)"
same,binding signal,EHF,"1.54 fold enrichment (6-mer frequency, TF over GST control)"
same,binding signal,SPI1,"1.42 fold enrichment (6-mer frequency, TF over GST control)"
same,binding signal,SPIB,"1.28 fold enrichment (6-mer frequency, TF over GST control)"
same,binding signal,ELK3,"1.48 fold enrichment (6-mer frequency, TF over GST control)"
same,binding signal,FEV,"1.34 fold enrichment (6-mer frequency, TF over GST control)"
same,binding signal,ETV5,"1.22 fold enrichment (6-mer frequency, TF over GST control)"
same,binding signal,HSF1,"1.4 fold enrichment (6-mer frequency, TF over GST control)"
same,binding signal,SPIC,"1.34 fold enrichment (6-mer frequency, TF over GST control)"
same,binding signal,ELF4,"1.34 fold enrichment (6-mer frequency, TF over GST control)"
same,binding signal,ELK4,"1.15 fold enrichment (6-mer frequency, TF over GST control)"
same,binding signal,ETV2,"1.39 fold enrichment (6-mer frequency, TF over GST control)"
same,binding signal,ELF3,"1.29 fold enrichment (6-mer frequency, TF over GST control)"
same,binding signal,CRX,"1.4 fold enrichment (6-mer frequency, TF over GST control)"
same,binding signal,ETV1,"1.24 fold enrichment (6-mer frequency, TF over GST control)"
